Screening results deposited in PubChem BioAssay by National Center for Advancing Translational Sciences (NCATS).
Hits are enriched below; roughly 8.9% of the tested compounds scored in any of these assays.
MCF10A rerep = inducers of DNA re-replication in MCF 10A breast cells. MCF 10A DNA re-replication, Hoechst nuclear intensity, 48 h. Potency, µM (top dose mostly 46.1 µM), without a hit: at the top dose activity, positive = re-replication, most hits filed as activators. 350,000 compounds, 2.9% hits. AID 624296; note: potency is the fitted concentration of half-maximal effect; % of control where 0% means no effect; nearly all actives have a fitted effect of over 50% in size
KB-V1 cytotox = kills drug-selected multidrug resistant KB-V1 cells; KB-V1 MDR cells viability, CellTiter-Glo, 72 h; Potency, µM (titrated, usually from 46.1 µM), usual class: cytotoxic; 400,000 compounds, 3.4% hits; note: potency is the fitted concentration of half-maximal effect; % is set by controls: 0 for no effect and ±100 for the full control effect; nearly all actives have a fitted effect of over 60% in size
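Drug-selected KB-V1 cells, grown in DMEM lacking phenol red with 10% FBS, receive compound titrations; after three days at 37 degrees C, surviving cell ATP is quantified by CellTiter-Glo luminescence and responses normalized and curve-fitted.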
D3 ag = D3 dopamine receptor (human) agonism; P35462; D3R DiscoveRx beta-arrestin cells, luminescence, 90 min; max activation, %; 410,000 compounds, 0.58% hits; AID 652048; in the data active = max activation above about 30%; note: 0% is about no effect
Target sequence (P35462 whole entry, looked up): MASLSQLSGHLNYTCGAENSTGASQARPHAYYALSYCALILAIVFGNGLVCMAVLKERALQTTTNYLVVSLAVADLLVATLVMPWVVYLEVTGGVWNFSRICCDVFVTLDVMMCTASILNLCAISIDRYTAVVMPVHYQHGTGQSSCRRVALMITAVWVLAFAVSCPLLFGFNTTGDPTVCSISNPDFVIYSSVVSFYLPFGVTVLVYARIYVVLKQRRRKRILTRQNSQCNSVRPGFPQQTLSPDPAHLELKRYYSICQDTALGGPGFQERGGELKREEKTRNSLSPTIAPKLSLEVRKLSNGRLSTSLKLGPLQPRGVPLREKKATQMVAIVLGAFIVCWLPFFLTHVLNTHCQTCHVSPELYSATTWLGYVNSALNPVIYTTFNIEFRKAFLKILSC
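Cells at 1500/well, incubated overnight, then treated with pinned compounds (dopamine as control) for 90 min at 37 degrees C. DiscoveRx reagent added for 30 - 60 minutes at room temperature; luminescence read.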
KB-3-1 tox = KB-3-1 parental cell cytotoxicity | 400,000 compounds, 1.4% hits | Potency, µM (series often up to 46.1 µM), actives largely listed as cytotoxic | AID 1347075 | KB-3-1 viability, CellTiter-Glo ATP luminescence, 72 h; note: potency is the fitted concentration of half-maximal effect; % is set by controls: 0 for no effect and ±100 for the full control effect; nearly all actives have a fitted effect of over 60% in size
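72 h, 37 °C compound treatment of KB-3-1 parental cells; CellTiter-Glo added, 10 min, luminescence read. Data corrected against DMSO-only plates and normalized before curve fitting.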
D3 antag = D3 dopamine receptor (human) antagonism. D3R cells, DiscoveRx beta-arrestin luminescence, antagonist mode; active compounds read low. max response, negative = inhibition, %. 360,000 compounds, 2.5% hits. AID 652054; in the data active = max response below about -50%; inconclusive = no clear call, values can overlap the other calls; note: % is set by controls: 0 for no effect and ±100 for the full control effect
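Cells expressing the human receptor were seeded at 1500 cells/well, incubated overnight at 37 degrees C in 5% CO2, then exposed to library compounds with dopamine controls for 90 minutes at 37 degrees C before luminescent detection.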
SW480 rerep = inducers of DNA re-replication in SW480 colon cancer cells. AID 624297. Potency, µM (titrated, usually from 46.1 µM), for the others: at the highest dose re-replication activation, actives largely listed as activators. 340,000 compounds, 1.8% hits. SW480 DNA re-replication, Hoechst DNA content imaging, 48 h; note: potency is the fitted concentration of half-maximal effect; % of control where 0% means no effect; nearly all actives have a fitted effect of over 55% in size
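250 cells/well; 23 nL cpd via pin tool; 48 hr, 37 C, 5% CO2; Hoechst 40 min; imager read of total nuclear intensity, ex 405/em 500-530 nm.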
* hit, by the source's call; i = inactive; u = inconclusive; x = not tested or not shown. Unless noted, calls come from the whole dose curve; as a rule, active = well fitted curve in the direction sought with a large enough effect; inconclusive = small, poorly fitted or top-dose-only effect, or another doubt; inactive = no such curve, though single readings can be large; an effect the other way counts as inactive or inconclusive.

SMILES	MCF10A rerep	KB-V1 cytotox	D3 ag	KB-3-1 tox	D3 antag	SW480 rerep
Nc1c(C(=O)CSc2nc3ccccc3o2)c(=O)[nH]c(=O)n1C1CC1	u	i	11	1.3µM*	0	15%
CO/N=C/NC(=O)Cc1cn(-c2ncc(C(F)(F)F)cc2Cl)c2ccccc12	-15%	13µM*	1	u	-29	2%
Cc1ccc(S(=O)(=O)c2nnn3c2nc(N2CCN(c4cccc(C)c4C)CC2)c2ccccc23)cc1C	x	i	-7	i	x	x
CCOC(=O)c1cc(S(=O)(=O)Nc2ccc(OC(F)(F)F)cc2)[nH]n1	x	i	-12	i	x	x
CC(=O)Nc1ccccc1OCc1cc(=O)n2c(C)csc2n1	x	i	1	i	x	x
COc1ccc(/C=N/Nc2ncnc3sc4c(c23)CCCC4)cc1OC	u	u	-19	18µM*	-17	u
Cc1noc2c1C(c1ccc(N(C)C)cc1)C1=C(CC(C)(C)CC1=O)N2 (stereo not drawn)	-5%	u	2	i	-78*	-10%
COC(=O)c1ccccc1NC(=O)CN(c1ccc(Cl)cc1)S(=O)(=O)c1ccc(OC)cc1	x	i	-1	i	x	x
CCCc1c(-c2cccc(Br)c2)ncn1Cc1ccccc1OC	x	18µM*	7	u	11	x
O=C1C2CCCCN2C(=O)N1CCN1CCN(c2cccc(Cl)c2)CC1 (stereo not drawn)	0%	i	-12	i	-22	-3%
Cc1ccccc1NC(=O)C1CC(=O)N(c2ccc3c4c(cccc24)CC3)C1 (stereo not drawn)	-3%	i	9	i	12	2%
C[C@]12CC[C@@H]3c4ccc(O)cc4[C@@H](O)C[C@H]3[C@@H]1CC[C@@H]2O	11%	x	x	x	x	-12%
O=C(N=Nc1c(O)[nH]c2ccccc12)c1cccc(S(=O)(=O)Nc2ccccc2Cl)c1	1%	i	-4	i	-16	-85%
Cc1nc(N2CCN(Cc3ccc4c(c3)OCO4)CC2)c2oc3ccccc3c2n1	12µM*	u	-19	u	u	u
Cn1cc(CN2CCC(n3nccc3NC(=O)c3ccccc3Cl)CC2)c2ccccc21	u	i	-5	i	-52*	u
CN1C(=O)c2ccccc2Sc2ccc(NC(=O)COc3ccc(Cl)cc3)cc21	x	8.2µM*	2	u	x	x
Cc1cc(C)nc(-n2nc(C)c3c2N(Cc2ccccc2C)C(=O)CC3c2ccc(Cl)cc2)n1 (stereo not drawn)	x	i	-21	i	x	x
Cc1cc(C(=O)N2CCC2(C)C(=O)NS(=O)(=O)c2cccc(OC(F)F)c2)nn1C (stereo not drawn)	x	i	74*	i	0	x
CC(C)OC(=O)c1cccc(NC(=O)Cn2nnc3sc4c(c3c2=O)CCCC4)c1	x	i	1	i	x	x
CCOC(=O)[C@H]1[C@H]2COc3ccc(C)cc3[C@@H]2N2C(=O)c3cc(F)ccc3NC(=O)[C@@]12C	-7%	i	-1	i	7	2%
CCN(CC)C(=O)CSc1nc2cc3c(cc2c(=O)n1CCCCCC(=O)NCc1ccc(OC)cc1)OCO3	18µM*	u	-4	i	2	16%
C#C[C@]1(O)CC[C@H]2[C@@H]3CCC4=CC(=O)CC[C@@H]4[C@H]3C(=C)C[C@@]21CC	x	x	-8	x	x	x
COc1ccc(-c2nc(C)c(CCNC(=O)c3ccco3)s2)cc1	x	u	3	i	x	x
CSCCC(NS(=O)(=O)c1ccccc1F)C(=O)N1CCCCCC1 (stereo not drawn)	1%	i	-3	i	1	-10%
CO/N=C(/C(=O)N[C@@H]1C(=O)N2C(C(=O)[O-])=C(C[n+]3ccn4ncccc43)CS[C@H]12)c1nsc(N)n1	x	x	-8	x	x	x
SMILES	MCF10A rerep	KB-V1 cytotox	D3 ag	KB-3-1 tox	D3 antag	SW480 rerep
COC(=O)c1cc2oc3ccccc3c2n1CC(=O)Nc1ccc(F)c(Cl)c1	x	x	7	x	x	x
CCCCC[C@@H](C)N1C[C@H](COCc2ccccc2)Oc2cc(N3CC[C@@H](N(C)C)C3)ccc2S1(=O)=O	x	16µM*	-3	u	24	x
CCCS(=O)(=O)c1nc(S(=O)(=O)c2ccc(C)cc2)c(N2CCCCC2)s1	x	i	-2	i	2	x
O=C(NN=C(c1ccccc1)c1ccccn1)c1ccccc1	u	u	-14	u	-56*	10µM*
CCN(CC)c1cc2c(cc1F)c(=O)c(S(=O)(=O)c1ccc(OC)cc1)cn2Cc1ccccc1	x	i	-7	i	x	x
Cc1c(C(=O)NCc2cccc(C(F)(F)F)c2)sc(=O)n1Cc1cccc(F)c1	x	15µM*	-9	u	-52*	x
O=C(NCC(c1ccco1)N1CCN(c2ccc(F)cc2)CC1)C(=O)NC1CCCC1 (stereo not drawn)	2%	i	-3	i	8	-40%
c1ccc(-c2[nH]ncc2CN2CCc3ccccc3C2)cc1	u	i	-26	i	u	0%
CC1CC(C)CN(C(=O)/C=C/c2ccc([N+](=O)[O-])s2)C1 (stereo not drawn)	22%	u	2	i	-2	u
O=C(OCC(=O)N1CCN(C(=O)c2ccco2)CC1)c1cc(-c2ccc(Cl)c(Cl)c2Cl)nc2ccccc12	u	21µM*	-1	u	-9	u
COc1ccc(CN2CCN(C(c3ccc(F)cc3)c3ccc(F)cc3)CC2)c(OC)c1OC	21µM*	18µM*	0	u	0	17%
CCCCc1c(Cc2cccc(F)c2)ncn1CCc1ccccc1OC	x	u	2	u	13	x
COc1cccc([C@@H]2Oc3ccc(OC)cc3C(=O)[C@H]2O)c1	u	i	-3	u	2	u
COc1ccc(-c2cc(C(=O)NCc3cccnc3)no2)cc1OC	-4%	21µM*	-2	i	7	-14%
Cc1cc(F)ccc1N1CCC(N2CCN(C(C)C)C(CCO)C2)CC1 (stereo not drawn)	u	i	-16	i	-53*	1%
CCCCC(C(=O)NC(C)(C)C)N(Cc1ccccc1Cl)C(=O)c1snc(C(N)=O)c1N (stereo not drawn)	u	i	-18	i	-14	-3%
C=CCn1c(O)c(/C=C2\C=NN=C2c2ccccc2)sc1=S	u	i	-26	i	0	10%
CC(=O)N1c2ccc(S(=O)(=O)N3CCC(C(=O)NCc4ccc(Cl)cc4)CC3)cc2CC1C (stereo not drawn)	23µM*	i	8	u	16	u
Cc1ccc(S(=O)(=O)N2CCN(Cc3cc4c(cc3Br)OCCO4)CC2)cc1	u	i	6	3.7µM*	4	-7%
